# Laboratory results taken from article PMC7862700, “An all-to-all approach to the identification of sequence-specific readers for epigenetic DNA modifications on cytosine”.
# How the values were obtained:
# Assay in all cases: DAPPL (digital affinity profiling via proximity ligation, sequencing); 10 mM Tris-HCl pH 7.5, 50 mM NaCl, 1 mM DTT, 4% glycerol, room temperature, 30 min; GST-TFs on glutathione beads, 16-mer random dsDNA library, 0.1% formaldehyde crosslink after washing; high values mean tight binding
# Conditions in all cases: protein: recombinant; tags: N-terminal GST; dsDNA, one strand shown
# ELK4 = molecular target: T1, ELK4 (Homo sapiens, UniProt P28324-2 1-405)
# T1 sequence: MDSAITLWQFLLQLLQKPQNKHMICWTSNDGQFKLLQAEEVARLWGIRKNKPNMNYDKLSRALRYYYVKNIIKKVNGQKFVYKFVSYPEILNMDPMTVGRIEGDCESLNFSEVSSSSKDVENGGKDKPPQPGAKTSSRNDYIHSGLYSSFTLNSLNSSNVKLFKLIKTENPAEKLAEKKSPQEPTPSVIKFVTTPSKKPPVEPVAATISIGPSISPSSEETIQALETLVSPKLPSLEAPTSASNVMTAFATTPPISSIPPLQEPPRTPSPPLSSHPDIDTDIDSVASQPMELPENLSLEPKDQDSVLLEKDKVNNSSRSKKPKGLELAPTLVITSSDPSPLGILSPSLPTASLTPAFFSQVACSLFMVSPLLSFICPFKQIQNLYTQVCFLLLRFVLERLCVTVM
# Procedure, shortened: (§1)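 Beads coated with glutathione captured GST-fused human transcription factors that had been expressed in yeast, and the factors were then given DNA barcodes and pooled with a tag-only sample. The pools were incubated with 200 nmole of a random double-stranded 16-mer DNA library in Tris/NaCl/DTT/glycerol buffer for 30 min at room temperature, washed, crosslinked with 0.1% formaldehyde and proximity-ligated with BsaI/T4 ligase at 37 °C for 1 h. PCR amplification and Illumina NextSeq500 sequencing came last. Binding signal is each hexamer's read frequency for a factor divided by its frequency for the tag-only sample.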
# ELF3 = molecular target: T2, ELF3 (Homo sapiens, UniProt P78545 1-371)
# T2 sequence: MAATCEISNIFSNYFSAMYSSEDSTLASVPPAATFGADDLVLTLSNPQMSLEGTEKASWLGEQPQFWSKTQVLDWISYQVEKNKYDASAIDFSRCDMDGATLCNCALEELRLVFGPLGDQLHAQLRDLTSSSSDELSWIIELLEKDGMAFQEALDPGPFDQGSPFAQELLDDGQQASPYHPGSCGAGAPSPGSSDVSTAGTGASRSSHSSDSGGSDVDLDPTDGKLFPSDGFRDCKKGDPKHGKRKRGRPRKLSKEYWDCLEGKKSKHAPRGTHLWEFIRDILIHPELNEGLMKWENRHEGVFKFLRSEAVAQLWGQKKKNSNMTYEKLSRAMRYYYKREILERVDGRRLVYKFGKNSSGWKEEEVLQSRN
# Procedure, shortened: as §1
# ETV1 = ETV1 (Homo sapiens, UniProt P50549 1-477)
# Sequence of ETV1 (P50549 whole entry): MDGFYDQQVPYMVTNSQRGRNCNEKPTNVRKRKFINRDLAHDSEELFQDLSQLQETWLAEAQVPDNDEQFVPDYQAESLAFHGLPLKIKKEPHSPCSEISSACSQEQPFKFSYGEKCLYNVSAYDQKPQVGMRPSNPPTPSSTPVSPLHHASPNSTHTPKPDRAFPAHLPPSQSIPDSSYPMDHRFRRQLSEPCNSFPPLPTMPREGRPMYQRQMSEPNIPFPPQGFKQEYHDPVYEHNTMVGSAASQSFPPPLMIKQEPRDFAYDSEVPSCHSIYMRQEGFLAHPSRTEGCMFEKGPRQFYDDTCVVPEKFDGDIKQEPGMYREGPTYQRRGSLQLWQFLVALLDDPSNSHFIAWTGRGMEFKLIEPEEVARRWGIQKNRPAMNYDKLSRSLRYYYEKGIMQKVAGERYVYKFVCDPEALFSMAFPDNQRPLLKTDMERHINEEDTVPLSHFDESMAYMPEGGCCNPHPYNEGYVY
# Procedure, shortened: as §1
# ERF = molecular target: T3, ERF (Homo sapiens, UniProt P50548 1-548)
# T3 sequence: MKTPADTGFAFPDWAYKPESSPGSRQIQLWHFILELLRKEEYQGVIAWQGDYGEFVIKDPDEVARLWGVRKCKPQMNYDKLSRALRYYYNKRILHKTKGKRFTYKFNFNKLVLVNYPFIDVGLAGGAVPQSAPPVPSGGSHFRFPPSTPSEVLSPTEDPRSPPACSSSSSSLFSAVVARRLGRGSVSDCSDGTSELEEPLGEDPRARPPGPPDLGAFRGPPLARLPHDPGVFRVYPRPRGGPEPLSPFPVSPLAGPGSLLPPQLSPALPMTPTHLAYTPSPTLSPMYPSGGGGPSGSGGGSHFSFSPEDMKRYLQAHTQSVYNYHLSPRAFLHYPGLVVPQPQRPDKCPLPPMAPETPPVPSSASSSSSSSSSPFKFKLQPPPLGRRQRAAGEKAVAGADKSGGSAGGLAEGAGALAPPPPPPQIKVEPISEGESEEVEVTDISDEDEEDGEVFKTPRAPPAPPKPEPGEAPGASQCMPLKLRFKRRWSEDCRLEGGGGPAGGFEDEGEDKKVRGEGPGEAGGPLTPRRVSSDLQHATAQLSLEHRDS
# Procedure, shortened: as §1
# ETV3L = molecular target: T4, ETV3L (Homo sapiens, UniProt Q6ZN32 1-361)
# T4 sequence: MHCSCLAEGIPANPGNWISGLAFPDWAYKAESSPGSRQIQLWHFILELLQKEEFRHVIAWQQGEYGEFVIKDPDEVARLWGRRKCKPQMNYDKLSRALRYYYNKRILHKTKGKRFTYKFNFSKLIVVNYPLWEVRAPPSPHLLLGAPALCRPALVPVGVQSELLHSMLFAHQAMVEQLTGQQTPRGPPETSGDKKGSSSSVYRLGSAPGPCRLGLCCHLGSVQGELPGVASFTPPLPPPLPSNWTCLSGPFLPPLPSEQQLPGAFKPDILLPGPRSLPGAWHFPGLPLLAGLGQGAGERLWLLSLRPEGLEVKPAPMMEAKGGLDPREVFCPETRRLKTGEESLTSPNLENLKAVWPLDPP
# Procedure, shortened: as §1
# ETS2 = molecular target: T5, ETS2 (Homo sapiens, UniProt P15036 1-469)
# T5 sequence: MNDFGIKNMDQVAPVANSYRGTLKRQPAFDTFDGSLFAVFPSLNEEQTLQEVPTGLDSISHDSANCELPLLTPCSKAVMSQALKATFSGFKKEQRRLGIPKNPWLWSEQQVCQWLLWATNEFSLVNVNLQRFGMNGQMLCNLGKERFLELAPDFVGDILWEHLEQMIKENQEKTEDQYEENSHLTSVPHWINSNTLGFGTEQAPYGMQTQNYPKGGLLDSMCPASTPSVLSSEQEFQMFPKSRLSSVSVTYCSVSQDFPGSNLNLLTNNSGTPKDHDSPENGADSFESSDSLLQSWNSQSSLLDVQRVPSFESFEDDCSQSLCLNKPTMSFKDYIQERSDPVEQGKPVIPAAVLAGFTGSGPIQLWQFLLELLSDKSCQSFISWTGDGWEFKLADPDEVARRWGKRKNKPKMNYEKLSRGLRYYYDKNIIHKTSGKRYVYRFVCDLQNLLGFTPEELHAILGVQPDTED
# Procedure, shortened: as §1
# SPDEF = molecular target: T6, SPDEF (Homo sapiens, UniProt O95238 1-335)
# T6 sequence: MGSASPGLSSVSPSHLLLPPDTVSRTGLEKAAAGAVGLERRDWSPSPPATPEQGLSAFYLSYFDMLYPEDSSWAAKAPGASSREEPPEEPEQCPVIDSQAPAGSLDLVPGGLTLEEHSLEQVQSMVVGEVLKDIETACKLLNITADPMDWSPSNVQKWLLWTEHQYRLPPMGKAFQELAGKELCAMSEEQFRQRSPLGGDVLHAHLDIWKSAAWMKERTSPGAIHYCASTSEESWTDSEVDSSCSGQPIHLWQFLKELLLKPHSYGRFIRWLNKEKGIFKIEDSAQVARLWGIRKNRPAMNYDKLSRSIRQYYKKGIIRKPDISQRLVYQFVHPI
# Procedure, shortened: as §1
# ETV7 = molecular target: T7, ETV7 (Homo sapiens, UniProt Q9Y603 1-341)
# T7 sequence: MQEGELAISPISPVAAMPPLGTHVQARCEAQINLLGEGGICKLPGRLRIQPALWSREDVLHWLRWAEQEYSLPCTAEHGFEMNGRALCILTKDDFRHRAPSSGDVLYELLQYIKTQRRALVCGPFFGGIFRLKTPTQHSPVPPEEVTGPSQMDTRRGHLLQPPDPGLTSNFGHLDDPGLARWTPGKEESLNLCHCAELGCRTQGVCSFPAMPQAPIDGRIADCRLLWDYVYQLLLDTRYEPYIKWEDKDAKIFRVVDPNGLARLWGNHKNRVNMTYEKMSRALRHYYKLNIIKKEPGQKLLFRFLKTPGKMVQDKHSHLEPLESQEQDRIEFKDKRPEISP
# Procedure, shortened: as §1
# ETV3 = molecular target: T8, ETV3 (Homo sapiens, UniProt P41162-2 1-143)
# T8 sequence: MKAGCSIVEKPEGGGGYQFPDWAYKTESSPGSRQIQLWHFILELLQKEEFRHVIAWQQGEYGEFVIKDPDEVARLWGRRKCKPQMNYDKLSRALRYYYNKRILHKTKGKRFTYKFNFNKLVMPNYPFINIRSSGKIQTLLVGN
# Procedure, shortened: as §1
# ETV6 = ETV6 (Homo sapiens, UniProt P41212 1-452)
# Sequence of ETV6 (P41212 whole entry): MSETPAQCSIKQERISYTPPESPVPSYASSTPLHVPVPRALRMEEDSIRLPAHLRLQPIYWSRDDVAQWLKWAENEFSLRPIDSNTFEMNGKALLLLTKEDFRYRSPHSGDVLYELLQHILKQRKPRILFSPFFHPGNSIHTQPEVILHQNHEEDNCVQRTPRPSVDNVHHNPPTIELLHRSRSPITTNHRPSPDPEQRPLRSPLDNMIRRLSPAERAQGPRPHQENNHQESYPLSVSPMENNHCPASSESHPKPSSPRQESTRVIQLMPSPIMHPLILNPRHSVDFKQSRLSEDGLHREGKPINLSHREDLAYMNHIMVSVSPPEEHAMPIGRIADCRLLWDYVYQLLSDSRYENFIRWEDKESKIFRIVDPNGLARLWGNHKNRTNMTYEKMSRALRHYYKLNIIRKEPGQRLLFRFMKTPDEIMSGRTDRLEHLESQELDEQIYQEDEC
# Procedure, shortened: as §1
sequence,measurement,setting,value
CAAACA,binding signal,ELK4,"1.13 fold enrichment (6-mer frequency, TF over GST control)"
same,binding signal,ELF3,"1.21 fold enrichment (6-mer frequency, TF over GST control)"
same,binding signal,ETV1,"1.09 fold enrichment (6-mer frequency, TF over GST control)"
same,binding signal,ERF,"1.08 fold enrichment (6-mer frequency, TF over GST control)"
same,binding signal,ETV3L,"1.12 fold enrichment (6-mer frequency, TF over GST control)"
same,binding signal,ETS2,"1.16 fold enrichment (6-mer frequency, TF over GST control)"
same,binding signal,SPDEF,"1.12 fold enrichment (6-mer frequency, TF over GST control)"
same,binding signal,ETV7,"1.07 fold enrichment (6-mer frequency, TF over GST control)"
same,binding signal,ETV3,"1.13 fold enrichment (6-mer frequency, TF over GST control)"
same,binding signal,ETV6,"1.1 fold enrichment (6-mer frequency, TF over GST control)"
